Test results: paper PMC10726135, “HNF4α isoforms regulate the circadian balance between carbohydrate and lipid metabolism in the liver”
In all, about 18,000 sequences were measured (“log2 normalized intensity”: median about 0.39, highest 2% from about 6.6 on). The entries come from a sample that favours the highest values as a whole.

target: T1, HNF4alpha2 (COS-7 nuclear extract) (Homo sapiens, UniProt P41235 1-474); assay: protein-binding microarray; COS-7 nuclear extract on double-stranded Agilent 4x180k PBM; binding buffer, salt, pH and temperature not given in the material; high values mean tight binding; conditions: chain copies: 2; label: 3' end of strand 1 on the slide; dsDNA, one strand shown
T1 sequence: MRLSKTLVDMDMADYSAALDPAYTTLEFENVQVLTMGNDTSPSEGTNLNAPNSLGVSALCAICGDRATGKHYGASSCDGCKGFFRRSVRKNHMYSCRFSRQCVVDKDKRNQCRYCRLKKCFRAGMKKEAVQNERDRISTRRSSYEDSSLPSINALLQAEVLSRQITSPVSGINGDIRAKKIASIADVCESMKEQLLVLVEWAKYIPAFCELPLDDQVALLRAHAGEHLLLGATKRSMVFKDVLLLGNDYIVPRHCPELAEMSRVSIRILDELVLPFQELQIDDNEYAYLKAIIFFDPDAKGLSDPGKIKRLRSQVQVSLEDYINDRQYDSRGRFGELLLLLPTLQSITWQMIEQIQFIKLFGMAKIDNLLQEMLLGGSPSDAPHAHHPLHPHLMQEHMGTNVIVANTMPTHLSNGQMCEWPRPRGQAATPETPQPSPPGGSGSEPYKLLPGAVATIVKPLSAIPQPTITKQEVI
In short: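 Nuclear extracts of COS-7 cells transiently transfected with a human HNF4α isoform were applied to a custom Agilent SurePrint G3 4x180k array bearing ~44,000 double-stranded ~60-nt test sequences, each in quadruplicate. The bound protein was imaged on an Agilent G2565CA scanner at 2-µm resolution. Binding signal is the normalized, background-corrected gProcessedSignal from Agilent software.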

Sequence	binding signal [log2 normalized intensity]
TGCTCAGGGAGAAGCAAATATGTGTCCTCTGCCTAGGGAGATTAGAGTATCGGTCGA	0.314
TTCCTGGATTGTGAAACACAGGACTTGATCGCCTAGGGAGATTAGAGTATCGGTCGA	0.71
ACCACTTTGAAATAGTGACCTCTGCTGGCCGCCTAGGGAGATTAGAGTATCGGTCGA	2.65
GAGTGTCCTGCCCCCTGGAGGAGTGAGGGAGCCTAGGGAGATTAGAGTATCGGTCGA	1.34
ATGGTGGAGGGTCTTGCTTTGATGTTGATGGCCTAGGGAGATTAGAGTATCGGTCGA	1.58
CTATCATTATCTCTCACTGCAGAAACTCTGGCCTAGGGAGATTAGAGTATCGGTCGA	1.35
AGGACTTTGGACCGTCTTGTGGATCCTTGGGCCTAGGGAGATTAGAGTATCGGTCGA	4.73
ACCTTGTGCAGTATCCCAGGGACTTACTCAGCCTAGGGAGATTAGAGTATCGGTCGA	-0.811
TAGCCTTATCTCAGATGAGACTTTGGACTTGCCTAGGGAGATTAGAGTATCGGTCGA	7.96
CTTGTCCAACTCCCCTCCCAAGGCAGCAATGCCTAGGGAGATTAGAGTATCGGTCGA	4
CTGATCAAAGGTCATTGGTATTGATAGCGCGCCTAGGGAGATTAGAGTATCGGTCGA	4.8
TCTGCCTTTTATCTATTTGTCGCCTCTGACGCCTAGGGAGATTAGAGTATCGGTCGA	0.141
CCAGTTTTCCCAAAGGAGCTTTATTGGTTCGCCTAGGGAGATTAGAGTATCGGTCGA	1.5
AGAATCATCTTTGAGCTGGATGACCTTTGTGCCTAGGGAGATTAGAGTATCGGTCGA	7.46
TCTACACTGCTTACCCTGCAGTGTGACCTTGCCTAGGGAGATTAGAGTATCGGTCGA	4.19
TGAGAGAGCATCCAGATAAAGCTGAAGAAAGCCTAGGGAGATTAGAGTATCGGTCGA	-0.814
TAGCAATAATCTTTGAAATCTGCAAATAGAGCCTAGGGAGATTAGAGTATCGGTCGA	-0.0917
AGATCTCAGTTGGTCCAAGGTACATGTCTCGCCTAGGGAGATTAGAGTATCGGTCGA	2.34
TCCAGGCTTGTCCTTTTGACCACAGTTATCGCCTAGGGAGATTAGAGTATCGGTCGA	2.33

Sequence	binding signal [log2 normalized intensity]
TGGGTGGGGGAAGTGTGGTCAAGGGTCAGTGCCTAGGGAGATTAGAGTATCGGTCGA	4
TTAGGATGACCTTTAGATTCTTACAGGCAAGCCTAGGGAGATTAGAGTATCGGTCGA	3.63
GATAAGCGTATTTCAACCTTTGATCTATAAGCCTAGGGAGATTAGAGTATCGGTCGA	5.94
TTACTCATGTGGTCCTAAGACTAACCTTTGGCCTAGGGAGATTAGAGTATCGGTCGA	3.37
AGAAGCCACTGCGACCTTTGCCCTCCCTAAGCCTAGGGAGATTAGAGTATCGGTCGA	7.38
CTGAGGAAGTGCTGACCTTTGGTCTAAACCGCCTAGGGAGATTAGAGTATCGGTCGA	6.27
CCCCTCAGTTTTTCTCTTTTGACCTTTGGAGCCTAGGGAGATTAGAGTATCGGTCGA	8.9
AAGGTTGGTTTTTGGAGACAGGAGTAGTCAGCCTAGGGAGATTAGAGTATCGGTCGA	1.3
AGCATTTTTGTATGCATAAGGCCTTGGACCGCCTAGGGAGATTAGAGTATCGGTCGA	3.11
TCTATCTGTATTCTGAAGCCCTACAGCCCAGCCTAGGGAGATTAGAGTATCGGTCGA	-0.864
GAACAGCAAGACTTTGGCCCTGCAGACTTTGCCTAGGGAGATTAGAGTATCGGTCGA	2.09
ACACTGCCATTTAAAAGTTTCCCTTGATCAGCCTAGGGAGATTAGAGTATCGGTCGA	0.876
GAACTCTGACCTTTGCCCCCAGCCTCTCACGCCTAGGGAGATTAGAGTATCGGTCGA	8.72
GGGCGAGAGAGTTCTATGGGATGACCTTTGGCCTAGGGAGATTAGAGTATCGGTCGA	6.25
AAAGAGCCATGGACTGCTGACCTTTGAACCGCCTAGGGAGATTAGAGTATCGGTCGA	9.3
TAGAAGCAGTGGGACAAAGGTCACAGGAAAGCCTAGGGAGATTAGAGTATCGGTCGA	4.42
GATGTTCTACACTGCTTACCCTGCAGTGTGGCCTAGGGAGATTAGAGTATCGGTCGA	0.052
ATCTGGTGGTGGTTCTTGTTTCATTGCACAGCCTAGGGAGATTAGAGTATCGGTCGA	1.84
CTTTAGCACCTTCATCCAAAGATGACCTTTGCCTAGGGAGATTAGAGTATCGGTCGA	7.62

Sequence	binding signal [log2 normalized intensity]
GAAAATATTTCTCTGAACTTTGACCTATAGGCCTAGGGAGATTAGAGTATCGGTCGA	8.62
TTTGCCAAAGCATAGCAAGAGTGACCTTTGGCCTAGGGAGATTAGAGTATCGGTCGA	6.6
GCTAGTAAGGAGCTGAGTCATAGTGGACTTGCCTAGGGAGATTAGAGTATCGGTCGA	3.44
AGGAATGAGACATGAATCCATCCCACCTCAGCCTAGGGAGATTAGAGTATCGGTCGA	-0.775
CTGCTTTTATGACCTTTGACTGCAGAAGATGCCTAGGGAGATTAGAGTATCGGTCGA	5.27
CATGTGGTCCTAAGACTAACCTTTGACCATGCCTAGGGAGATTAGAGTATCGGTCGA	7.89
AGGGCCCTTCACTATTTTCAAAGGTCAACAGCCTAGGGAGATTAGAGTATCGGTCGA	3.49
AGTCCAGACAAGTCCCAAGTATTTTCAGCCGCCTAGGGAGATTAGAGTATCGGTCGA	-0.962
TTACAACGCTGTTGTCTGTGACTGGGGTCAGCCTAGGGAGATTAGAGTATCGGTCGA	3.66
TCATCGCACCGGCAGGGGAGAACTTCCTCCGCCTAGGGAGATTAGAGTATCGGTCGA	-0.988
CCTCCTAATCACTGCCCTTTGGTGCCTCTTGCCTAGGGAGATTAGAGTATCGGTCGA	2.28
CCTCCATTAACTAACCTTTGAACCAGATGGGCCTAGGGAGATTAGAGTATCGGTCGA	4.77
CTCATGTGGTCCTAAGACTGACCTTTGATCGCCTAGGGAGATTAGAGTATCGGTCGA	10.1
CGAACCTGTCTCCAGAGGACTTGCGGTGTTGCCTAGGGAGATTAGAGTATCGGTCGA	0.482
CACACTGCAGCAAAACTTTAGGACTTTGAAGCCTAGGGAGATTAGAGTATCGGTCGA	3.31
GTTTACTCATGTGGTCCTAAGACTGACCTTGCCTAGGGAGATTAGAGTATCGGTCGA	3.77
ACATGACCTTTGTCCGTTCCTGCCTGGAGCGCCTAGGGAGATTAGAGTATCGGTCGA	4.82
CCAAAGTCCTTCCCAAGTCCTGCATGTGTTGCCTAGGGAGATTAGAGTATCGGTCGA	1.84
TGGCACCTGAAGCTGCCCTTTGCACATGCCGCCTAGGGAGATTAGAGTATCGGTCGA	4.08
